Hits are enriched below; roughly 3.4% of the tested compounds scored in any of these assays.
AI-2 QS mod: Vibrio harveyi AI-2 quorum sensing modulation; Vibrio harveyi JMH597 AI-2 luminescence/OD600 ratio, 9 h; active compounds read low; strain lacks LuxN and CqsS sensors; 0 = neutral-control median; activity change, % at 7.5 µM; hit rate 0.4% among 300,000; AID 2094; in the data active means activity change below about -75%, passing the limit was not always enough;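 further: luminescence divided by OD600 gain over 9 h not by final OD600 alone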
SMARCA2 activ: SMARCA2 function activation, primary screen | MG213 cells, MMTV-luciferase reporter, dexamethasone, overnight | activation, % at 9.1 µM | hit rate 1% among 370,000; in the data active means activation above about 7.8%
FXN GAA850 act: activators of GAA850 frataxin (FXN) promoter; HEK293 lucGAA850 FXN promoter luciferase reporter, 24 h; percent of 10 µM SAHA response; activation, % at 6 µM; hit rate 0.56% among 360,000;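 active means activation above the average of all compounds screened plus 3 SD, cutoff fixed separately per campaign, cut at about 7.5% in these data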
HSP90 inh: inhibitors of HSP90 luciferase refolding in rabbit reticulocyte lysate. luciferase refolding luminescence, 3 h. inhibition, % at 5.6 µM. hit rate 0.91% among 290,000. AID 1789;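 active means inhibition above the screen-wide mean plus 3 SD, computed separately per campaign, cut at about 16% in these data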;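 further: inhibitors lower the luminescence because luciferase stays unfolded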
HSF1 inhib: HSF1 inhibition; NIH3T3-HGL HSE-luciferase, MG132-induced, luminescence 8 h; active compounds read low; activity change, negative = inhibition, % at 7.5 µM (by protocol); hit rate 0.77% among 300,000; AID 2098;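 active means more than half of replicate wells show activity change below -50%, luminescence cut by over half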;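 further: luciferase reports HSF-1 transcriptional activity via heat shock element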
PG9 Ab binder: small molecules binding HIV-1 gp120 antibody PG9. TR-FRET gp120-PG9 antibody binding. inhibition, % at 6.7 µM. hit rate 0.43% among 360,000. AID 624416; in the data active means inhibition above about 8.5%
Numbers stand for hits; n = inactive; x = not tested or not shown.

SMILES | AI-2 QS mod | SMARCA2 activ | FXN GAA850 act | HSP90 inh | HSF1 inhib | PG9 Ab binder
Cc1ccc(NC(=O)c2cnc(N3CCN(c4ccccn4)CC3)c3ccccc23)c(Br)c1 | n | n | n | n | -63 | n
CCCc1cc(=O)oc2cc(OC(C)C(=O)NCCCn3ccnc3)ccc12 (stereo unspecified) | n | 7.9 | n | n | n | n
O=C(COC(=O)C1C2CC3OC(=O)C1C3C2)Nc1cccc(Cl)c1 (stereo unspecified) | x | n | n | n | -64 | n
COC(=O)C1=C(C)N(C)C(=NCc2cc(OC)c(OC)c(OC)c2)NC1c1ccc(C(F)(F)F)cc1 (stereo unspecified) | x | n | x | x | x | n
O=C(Nc1nc(-c2cccs2)cs1)c1ccc(S(=O)(=O)N2CCCCC2)cc1 | n | n | n | n | -61 | n
Cc1ccc(NC2=C/C(=N/S(=O)(=O)c3cccs3)c3ccccc3C2=O)cc1C | n | n | n | n | n | n
COC(=O)c1ccc2c(=O)n(CCCCCC(=O)NC3CCCCC3)c(=O)[nH]c2c1 | x | n | x | x | x | n
CCOC(=O)Cc1csc2nc(-c3ccccc3)cn12 | x | n | x | x | x | n
CCOC(=O)[C@]12CCCC3=C1N(CCC3)C(=O)[C@@H](CC(=O)NCc1ccc(C)o1)C2 | x | n | x | x | x | x
Cc1ccc2oc(C(=O)N3CCN(c4cccc(C)n4)CC3)c(C)c2c1 | n | n | n | n | n | n
CC(=O)OCCn1c2nc(=O)[nH]c(=O)c-2nc2cc(C)c(C)cc21 | n | n | n | 20 | n | n
O=C(Nc1ccc(Cl)cc1)/C(=C/c1cccc(O)c1)c1nc2ccccc2s1 | n | n | n | n | -76 | n
Cc1ccc(-c2csc(NC(=O)c3ccc([N+](=O)[O-])o3)n2)cc1 | -158 | n | n | n | n | n
O=S(=O)(N/N=C\C=C\c1ccccc1)c1ccc(Br)cc1 | -92 | n | n | n | n | n
Cc1ccc(C(=O)Nc2ccc(F)cc2)o1 | n | n | n | n | n | n
CCOC(=O)Cc1cc(=O)c2cc(C)ccc2[nH]1 | n | n | n | n | -68 | n
COC(=O)[C@]12C[C@H](CC(=O)N3CCN(C(=O)C4CC4)CC3)C(=O)N(Cc3cccc4ccccc34)C1=C[C@H](COCc1ccccc1)O[C@@H]2C | x | n | x | x | x | x
COC(=O)CC#C[C@H](C)[C@@H](NS(C)(=O)=O)C(C)(C)COCc1ccccc1 | x | n | x | x | x | n
Cc1ccc(-c2nnn(CC(=O)N(Cc3cccs3)C(C(=O)NC3CCCC3)c3ccncc3)n2)cc1 (stereo unspecified) | n | n | n | n | -55.2 | n
CSCC[C@H](NC(=O)[C@@H]1Cc2ccccc2CN1)C(=O)Nc1ccc2c(c1)OCCO2 | n | n | n | n | -52 | n
O=C(C1=C(O)C(=O)N(CCN2CCOCC2)C1c1ccc(Br)cc1)c1cc2ccccc2o1 (stereo unspecified) | n | n | n | n | n | n
Cc1ccc(Sc2ncccc2C(=O)O)cc1C | -86 | n | n | n | n | n
C=CCN1CC(COCc2ccccc2)OCCS1(=O)=O (stereo unspecified) | x | n | x | x | x | n
Cc1c(/C(O)=C2\C(=O)C(=O)N(CCN(C)C)C2c2cccnc2)cnn1-c1ccccc1 (stereo unspecified) | x | n | n | n | x | n
O=C(Nc1ccc(S(=O)(=O)N2CCCCC2)cc1)C1CC1 | n | n | n | n | n | n
SMILES | AI-2 QS mod | SMARCA2 activ | FXN GAA850 act | HSP90 inh | HSF1 inhib | PG9 Ab binder
COC(=O)C1CN(Cc2ccc(OC)cc2)CCS(=O)(=O)N1Cc1cn(CCOC(C)=O)nn1 (stereo unspecified) | x | n | x | x | x | x
CC(C)c1ccc(OCC(=O)NNC(=O)c2cnccn2)cc1 | -82.9 | n | n | n | n | n
Cc1ccc(NC(=O)Cc2ccc(-n3cccc3)cc2)c(C)c1 | n | n | n | n | -53 | n
NC(=O)c1nsc(C(=O)N(c2ccc3c(c2)OCCO3)C(C(=O)NCC2CCCO2)c2ccc(F)cc2)c1N (stereo unspecified) | n | n | n | n | -53.7 | n
CC(C)=C1C2CCC1C1C(=O)N(c3ccc(C)c(C)c3)C(=O)C21 (stereo unspecified) | n | n | n | n | -71 | n
COC(=O)c1ccc2nc(-c3ccc(C)cc3)c(Cc3cccc(F)c3)n2c1 | x | 7.9 | x | x | x | n
COc1ccc(OC)c(CN2CCN(C(=O)c3cc(S(=O)(=O)N4CCOCC4)ccc3C)CC2)c1 | x | n | x | x | x | n
CCc1ccc(OC(C)C(=O)N(Cc2ccccc2)C2CCS(=O)(=O)C2)cc1 (stereo unspecified) | n | n | n | n | n | n
O=C(Cc1noc2ccccc12)Nc1ccc(Cl)cc1 | -84 | n | n | n | n | n
Cn1cc(Cl)c(-c2n[nH]c(=S)n2-c2ccc(F)cc2)n1 | n | n | n | n | n | n
Cc1ccc(NC(=O)COc2ncnc3sccc23)cc1S(=O)(=O)N(C)C | -78 | n | n | n | n | n
CSc1ccc(/C=N/NC(=O)c2ccc(C)c(C)c2)cc1 | n | n | n | n | n | n
COc1ccc(C(=O)c2c(C(F)(F)F)oc3c2C(=O)c2ccccc2C3=O)cc1 | n | x | n | n | -94 | x
NC(=O)CC1C(=O)N(c2ccccc2)C(=S)N1NC(=O)c1ccc(Br)cc1 (stereo unspecified) | n | n | n | n | n | n
Cc1ccccc1NC(=O)C(=O)NC(C)CCc1ccccc1 (stereo unspecified) | n | n | n | n | n | n
CN(C(=O)c1ccc(OC2CCN(Cc3ccccn3)CC2)cc1)C1CCCCC1 | n | n | n | n | -52 | n
O=S(=O)(Nc1ccncc1)c1ccc(Cl)cc1 | n | n | n | n | -71.4 | n
CCCCC(=O)Nc1cccc(NC(=O)c2cccc(Br)c2)c1 | n | n | n | n | -62 | n
O=[N+]([O-])c1ccc(/C=N/Nc2ccnc3cc(Cl)ccc23)o1 | -185 | n | n | n | n | n
C#CCOCCOCCOCCNc1nc(N2CCN(C(=O)CCCCCCCCCCNC(=O)[C@H](CO)n3cc(CCCSC)nn3)CC2)nc(N2CCN(C(=O)CCCCCCCCCCNC(=O)[C@H](CCCCN)n3cc(C[C@@H](C)CC)nn3)CC2)n1 | n | x | x | x | -85 | x
Cc1ccccc1CN1CCCCC(NC(=O)c2ccccc2C)C1=O (stereo unspecified) | x | n | x | x | x | x
CC1=C(C(=O)OCc2ccc3c(c2)OCO3)C(c2ccc(F)cc2)NC(=O)N1 (stereo unspecified) | n | n | n | n | -53.8 | n
CN(C(=O)[C@@H](Cc1ccccc1)NC(=O)[C@H]1O[C@@H](n2ccc(=O)[nH]c2=O)[C@H](O)[C@@H]1O)C1CCCCC1 | x | n | x | x | x | n
Cc1ccc(/C=C2\SC(=S)N(CCC(=O)NNC(=O)c3ccccc3O)C2=O)cc1 | n | n | n | n | n | n
O=C(c1cccc(Br)c1)N1CCC(Oc2cccnc2)CC1 | x | n | x | x | x | x
SMILES | AI-2 QS mod | SMARCA2 activ | FXN GAA850 act | HSP90 inh | HSF1 inhib | PG9 Ab binder
CC(=O)c1c(NC(=O)c2ccccc2)[nH]c(-c2ccccc2)nc1=S | n | n | n | n | n | n
NS(=O)(=O)c1cc2c(cc1Cl)NCNS2(=O)=O | n | n | n | n | -69 | n
C#CCN1CC(N(C)CCOC(=O)CCCc2ccccc2)CS1(=O)=O (stereo unspecified) | x | n | x | x | x | x
CNc1ncnc2c1ncn2[C@H]1CN(Cc2ccc(F)cc2)C[C@@H](CO)O1 | x | n | n | x | x | n
COc1cc(NC(=S)N2CCCC2)cc(OC)c1 | n | n | n | 17 | x | n
O=C(CSc1nc2ccccc2o1)Nc1nc(-c2ccccc2)cs1 | n | n | n | n | -56 | n
CC(=O)N1CCN(c2cc(-c3ccccc3)nc3cc(-c4cccc(Cl)c4)nn23)CC1 | x | n | n | x | x | n
CC1(C(=O)Nc2ccc(Cl)c(C(F)(F)F)c2)Cc2c(-c3ccc4c(c3)OCO4)ccnc2O1 (stereo unspecified) | x | n | n | x | x | n

Screens deposited in PubChem by several laboratories.
